Measured values reported in PubChem BioAssay.
“And” between values parts separate entries of the source, which are not always exact repeats. Equal entries are not always repeated.

Experiments:
[1] = system: Botulinum neurotoxin type F light chain protease (Clostridium botulinum); experiment: Clostridium botulinum type F light chain protease inhibitors, microsphere substrate cleavage, validation (AID 588459); conditions: multiplex microsphere protease substrate cleavage assay, flow cytometry; at 10 µM; hits give high values
[2] = biological target: Botulinum neurotoxin type A (Clostridium botulinum) (UniProt P0DPI0); experiment: BoNT/A light chain protease inhibitors, biochemical, multiplex microsphere flow cytometry, validation set (AID 588460); conditions: at 10 µM, hits give high values
[3] = biological target: Lethal factor (Bacillus anthracis) (UniProt P15917); experiment: Bacillus anthracis lethal factor inhibition, microsphere flow cytometry protease assay, validation at 10 µM (AID 588461); conditions: multiplex microsphere protease cleavage assay, hits give high values

Measured: inhibition

COc1ccccc1OS(=O)(=O)c1ccc(NC(C)=O)cc1
inactive: [1] -1.9% | [2] 1.2% | [3] 3%

C[C@H]1O[C@@H](O[C@H]2[C@@H](O)C[C@H](O[C@H]3[C@@H](O)C[C@H](O[C@H]4CC[C@@]5(C)[C@H](CC[C@@H]6[C@@H]5C[C@@H](O)[C@]5(C)[C@@H](C7=CC(=O)OC7)CC[C@]65O)C4)O[C@@H]3C)O[C@@H]2C)C[C@H](O)[C@@H]1O
inactive: [1] 2.7% | [2] -0.7% | [3] -2.8%

CCOC(=O)C1CCCN(Cc2nc(Cc3cccc(F)c3)no2)C1 (configuration not stated)
inactive: [1] 0.1% | [2] -0.4% | [3] 0.6%

COc1cc2nc(N3CCN(C(=O)C4CCCO4)CC3)nc(N)c2cc1OC (configuration not stated)
inactive: [1] 3.3% and 1.5% | [2] 0% | [3] -5.7% and -7.8%

CC(C)(C)n1c(=O)[nH]c2c(c1=O)CCC2
inactive: [1] 1.8% | [2] -0.4% | [3] -3.9%

COc1ccc(N2C(=O)[C@@H]3Cc4ccccc4CN3C2=O)cc1
inactive: [1] 1.7% | [2] 0.4% | [3] -0.7%

C=CCc1cc(Cl)ccc1OCCOCCN(C)C
inactive: [1] -0.1% | [2] -1.3% | [3] -1.2%

O=C(Nc1ccc(C(=O)NC2CCCCC2)cc1)c1cccnc1
inactive: [1] 0.1% | [2] -1.5% | [3] -12.6%

O=C(O)[C@@H](O)c1ccccc1
inactive: [1] -0.3% | [2] 0% | [3] -3.5%
